Bioassay records deposited in PubChem by National Center for Advancing Translational Sciences (NCATS).
Only some compounds are listed: those with a hit (about 21% of all), similar ones and a draw of the others.
Pf growth 48h = inhibits P. falciparum growth in the first generation, 48 h; P. falciparum luciferase growth in erythrocytes, 48 h; Potency, µM (titrated, usually from 28.7 µM), without a hit: at the top dose activity change, negative = inhibition, usual class: inhibitors; hit rate 5.9% among 310,000; further: potency means the concentration at half of the fitted maximal effect; on the % scale 0 is the no-effect control and ±100 the full control effect
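In quantitative HTS format, infected erythrocytes bearing luciferase-reporter parasites were treated for a single generation at 37 C. Luminescence after adding detection reagent served as the growth measure.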
NS1 function inh = influenza NS1 inhibition | AID 2326 | Potency, µM (doses to about 46.1 µM), without a hit: top-dose activity, positive = more growth | hit rate 0.4% among 270,000; calls by dose curve; further: potency means the concentration at half of the fitted maximal effect; actives are rising curves; nearly all actives have a fitted effect of over 50% in size
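In this qHTS, NS1 from influenza A is expressed in budding yeast, where it slows growth. Cells are switched from glucose to 2% galactose medium (pH 6.0, -URA), treated with compound, and growth recovery is read at OD600.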
Pf growth 96h = P. falciparum growth inhibition at 96 hours; P. falciparum luciferase reporter growth, 96 h; Potency, µM (highest dose often 28.7 µM), without a hit: at the highest dose activity change, negative = inhibition, actives largely listed as inhibitors; hit rate 6.9% among 320,000; AID 504834; further: potency means the concentration at half of the fitted maximal effect; on the % scale 0 is the no-effect control and ±100 the full control effect
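P. falciparum expressing integrated firefly luciferase grown in erythrocytes (2% hematocrit, 0.05% parasitemia final) with compounds for 96 hours at 37 C, 5% CO2. Growth inhibition read as loss of luminescence after adding luciferase detection reagent.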
Cycloheximide cs = affects cycloheximide protein synthesis inhibition readout, counter-screen; cell reporter, cycloheximide protein synthesis inhibition counterscreen; max response, %; hit rate 12% among 300,000; AID 2314; in the data active means max response mostly above about 13%, no sharp cut-off; inactive means mostly below about 14%; further: read at 38.3 µM for the half of the compounds with a filed dose; 0% is about no effect
Sm TGR block = S. mansoni TGR enzyme inhibition | Q962Y6 | purified TGR, DTNB reduction, TNB absorbance 405 nm | Potency, µM (series often up to 114 µM), for inactives: at the highest dose activity change, negative = inhibition, actives largely listed as inhibitors | hit rate 3% among 360,000 | AID 485364; further: potency means the concentration at half of the fitted maximal effect; on the % scale 0 is the no-effect control and ±100 the full control effect; nearly all actives have a fitted effect of over 60% in size
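First, TGR (20 nM dispensed) and NADPH were mixed with compound. Second, a 15 min room-temperature incubation followed. Third, further NADPH and then DTNB were added to start the reaction. Finally, TNB absorbance was monitored kinetically.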
Shiga inhibitor = Shiga toxin inhibition | inhibition, % at 38.7 µM | Vero cells, Shiga toxin protein synthesis inhibition reporter | hit rate 9.2% among 290,000 | AID 2315; in the data active means inhibition mostly above about 28%, no sharp cut-off; inactive means mostly below about 43%; further: 0% is about no effect
* marks the source's active call; other numbers are inactive results; i = inactive; ? = inconclusive; · = not tested or not shown. Unless noted, the call rests on the fitted dose curve; in most records, active means well fitted curve in the direction sought with a large enough effect; inconclusive means small, poorly fitted or top-dose-only effect, or another doubt; inactive means no such curve, though single readings can be large; an effect the other way counts as inactive or inconclusive.

SMILES	Pf growth 48h	NS1 function inh	Pf growth 96h	Cycloheximide cs	Sm TGR block	Shiga inhibitor
COc1cc(/C=C/c2cc(C(=O)O)c3ccccc3n2)cc(OC)c1O	-4%	7%	16%	2	-22%	3
Cc1nc(Nc2ccc(Cl)cc2)c2oc3ccccc3c2n1	?	3%	?	7	10%	-2
COc1cccc(OCCCCn2c(-c3ccc(Cl)cc3)nc3ccccc3c2=O)c1	·	·	·	·	-6%	·
O=C(NC1CC1)c1cc(-c2ccc(Br)cc2)nc2ccccc12	?	·	?	·	-4%	·
CCc1ccc(S(=O)(=O)Nc2cc3c(cc2C)n(C)c(=O)c(=O)n3C)cc1	·	·	·	·	-5%	·
CC(=O)Oc1ccc(-c2ccc(C(=O)NCCc3ccc(S(N)(=O)=O)cc3)cc2)cc1	0%	0%	13%	-1	1%	-3
Cc1cccc(C(=O)NC2=NCCS2)c1	146%	-1%	29%	35*	9%	56*
CCOc1ccc(C(C)=O)cc1COC(=O)c1ccc2c(c1)NC(=O)CS2	?	·	?	·	11µM*	·
COc1ccc(CN(C)C(C)C(=O)Nc2ccc(S(=O)(=O)N3CCCCC3)cc2)cc1F (configuration not stated)	10µM*	·	?	·	2%	·
CCN(C(=O)c1cc2c(Cl)nc3ccccc3c2s1)c1cccc(Cl)c1	·	·	·	·	-2%	·
Cc1cccc(C)c1OCc1cc(C(=O)N2CCCCCCC2)no1	?	-30%	40%	43*	-15%	49*
CS(=O)(=O)n1nc(-c2ccco2)nc1NCc1ccccc1Cl	·	·	·	·	-35%	·
CN(C)S(=O)(=O)c1cc(NC(=O)c2cc(=O)c3ccccc3o2)ccc1Cl	10µM*	22%	?	31*	4%	34*
COc1cccc2cc(C(=O)N3CCN(C(=O)c4ccco4)CC3)c(=O)oc12	7%	-5%	·	-1	0%	-10
CCc1ccccc1NC(=O)c1cc2nc(-c3ccc(Br)cc3)cc(C(F)(F)F)n2n1	·	·	·	·	-1%	·
O=C(c1ccc2c3c(cccc13)CC2)C1CCCN(Cc2ccc(OCCO)cc2)C1 (configuration not stated)	6.6µM*	0%	4%	2	-5%	2
O=C(Nc1nc2ccccc2n1CCN1CCCC1)c1ccc(Cl)cc1	?	-5%	?	16	?	78*
O=C(NCCS(=O)(=O)N1CCN(c2ccc(F)cc2)CC1)C12CC3CC(CC(C3)C1)C2	12µM*	·	-9%	·	-24%	·
CC(C)c1ccccc1OCC(=O)N1CCCCCCC1	21%	-10%	4.1µM*	-1	-21%	-3
COC(=O)NNC(=O)c1ccccc1OC	24%	0%	-15%	-4	4%	-12
COc1ccccc1CNC(=O)c1cc2sccc2n1Cc1ccc(Cl)cc1	·	·	·	·	10%	·
O=C(CCc1nnc(Cc2cccc(C(F)(F)F)c2)o1)NC1CC1	3%	4%	?	2	12%	15
O=C(c1cccc(S(=O)(=O)N2CCOCC2)c1)N1CCN(c2ccccc2)CC1	13%	·	?	·	-26%	·
COCCN(C(=O)c1ccccc1F)c1nc(-c2ccc(OC)cc2)cs1	?	28%	316%	-2	12%	11
COC(=O)CC1C(=O)NCCN1C(=O)c1ccc([N+](=O)[O-])cc1 (configuration not stated)	·	5%	5%	-5	-8%	6
SMILES	Pf growth 48h	NS1 function inh	Pf growth 96h	Cycloheximide cs	Sm TGR block	Shiga inhibitor
CCOC(=O)c1cccc(NC(=O)CC2C(=O)N(c3ccc(C)cc3)C(=O)N2Cc2cccc(OC)c2)c1 (configuration not stated)	·	·	·	·	-10%	·
COc1ccccc1-c1csc(NC(=O)c2cc(-c3cccs3)nc3ccccc23)n1	?	?	7.4µM*	-1	2%	-15
O=C(c1cc2c(s1)CCCC2)n1cccn1	18%	-46%	37%	18*	6%	9
CCCCSc1nc2sc3c(c2c(=O)n1-c1ccc(C)cc1)CCN(C)C3	?	5%	?	3	0%	-3
O=C(CN1CCN(S(=O)(=O)c2cccc(Cl)c2)CC1)NCC1(N2CCOCC2)CCCCC1	10µM*	·	?	·	-15%	·
Cc1cc(C)c(NC(=O)CSc2nnnn2-c2cccnc2)c(C)c1	16%	13%	-3%	-3	1%	-5
CCOC(=O)c1ccc(O)cc1	16%	·	23%	·	·	·
Cc1cc(C)c(S(=O)(=O)/N=C2\C=C(NS(=O)(=O)c3ccccc3)C(=O)c3ccccc32)c(C)c1	-24%	13%	-24%	-1	-3%	-2
CCNC(=S)NCc1ccc(OC)c(OC)c1	3%	7%	5.2µM*	-2	7%	12
O=C(NCc1cccs1)c1ccccc1C(=O)NCc1cccs1	11%	?	-18%	-1	8%	-7
COc1ccc(CCNC(=O)c2cn3ccc(C)cc3n2)cc1OC	-1%	·	?	20	57%	50
Cc1nnc(SCC(=O)Nc2ccc(-c3nc4ccccc4s3)cc2)s1	99%	-5%	?	65*	1%	38*
C=CCOc1ccc(CNCCc2ccc(S(N)(=O)=O)cc2)cc1	-8%	·	-12%	-4	-3%	-14
C=CCNC(=O)C1CCN(c2c([N+](=O)[O-])cc(C(F)(F)F)cc2[N+](=O)[O-])CC1	5.2µM*	-4%	9.3µM*	-1	3%	-16
CCOC(=O)c1c(NC(=O)/C=C/c2ccc(C(C)C)cc2)sc2c1CCC2	·	·	·	·	0%	·
O=C(CCCNS(=O)(=O)c1cccs1)N1CCc2ccccc2C1	-10%	2%	·	19	-13%	27
CCCCSc1nc(O)c(C2OC(=O)c3c2ccc(OC)c3OC)c(=O)n1-c1ccccc1 (configuration not stated)	·	?	-13%	7	8.9µM*	-4
Cc1ccc(C(c2sc3ncnn3c2O)N2CCCCC2)cc1 (configuration not stated)	?	?	?	10*	5%	37*
CCOC(=O)c1[nH]cnc1N=Nc1c(O)ccc2ccccc12	2.9µM*	11%	2.3µM*	2	-12%	-6
Cc1ccc(S(=O)(=O)Nc2nccs2)cc1[N+](=O)[O-]	-13%	3%	?	-3	-12%	-4
Cc1oc(-c2ccc(Cl)cc2)nc1CN1CCC(C(=O)NCCCN2CCCC(C)C2)CC1 (configuration not stated)	2.1µM*	2%	7%	-2	2%	-5
Cc1onc(-c2ccccc2Cl)c1C(=O)NC1CCS(=O)(=O)C1 (configuration not stated)	·	7%	12µM*	-5	3%	18
CCCS(=O)(=O)N1CCCC(C(=O)NCCN(Cc2ccccc2)C(C)C)C1 (configuration not stated)	7%	-2%	31%	-4	9%	8
COCC(=O)Nc1ccccc1-c1ccccc1	7%	·	41%	-1	6%	-8
COc1cnc(-c2ccccn2)nc1Sc1ccccc1	13µM*	·	?	6	6%	37
